Several values for one entry are separate records, joined by “and”; a condition that tells them apart may be missing. Equal values may be shown once. The source holds several records for some structures; these can differ, active in one and inactive in another. Activity calls are given as the source filed them. The calls were made as follows: active = hit-call score of the fitted dose curve at least 0.9, where 1 is the maximum; inactive = score below 0.9.

One may read the AC50 as the concentration giving half of the maximal activity seen.

A short description of this assay: APR_HepG2_MitoMass_72hr: Apredica 72-hour HepG2 Assay for Mitochondrial Mass (AID 2282924).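 Also: MitoTracker Red CMXRos stain intensity per cell imaged as mitochondrial mass.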 To be noted: high-content imaging, actives raise or lower the signal. The protocol: APR_HepG2_72hr is a cell-based, multiplexed-readout assay that uses HepG2, a human liver cell line, with measurements taken at 72 hours after chemical dosing in a 384-well plate.APR_HepG2_MitoMass_72hr is one of 10 assay component(s) measured or calculated from the APR_HepG2_72hr assay. It is designed to make measurements of cell phenotype, a form of morphology reporter, as detected with fluorescence intensity signals by HCS Fluorescent Imaging technology.Data from the assay component APR_HepG2_MitoMass_72hr was analyzed into 1 assay endpoint. This assay endpoint, APR_HepG2_MitoMass_72hr, was analyzed with bidirectional fitting relative to DMSO as the negative control and baseline of activity. Using a type of morphology reporter, gain or loss-of-signal activity can be used to understand changes in the signaling. Furthermore, this assay endpoint can be referred to as a primary readout, because this assay has produced multiple assay endpoints where this one serves a signaling function. To generalize the intended target to other relatable targets, this assay endpoint is annotated to the cell morphology intended target family, where the subfamily is organelle conformation.
Cells were treated with dimethyl sulfoxide (DMSO) as a solvent control at a final concentration of 0.5% v/v or with compounds in DMSO with a resulting final DMSO concentration of 0.5% v/v. Compound treatment was done at concentrations of 0.39, 0.78, 1.56, 3.12, 6.24, 12.5, 25, 50, 100, and 200 uM in duplicate on each plate. Cells were treated with compounds for 1, 24, or 72 hr. Carbonyl […] m-chloro-phenylhydrazone (CCCP) and taxol were used as positive controls for mitochondrial function and cytoskeletal stability, respectively; DMSO served as the negative control for this experiment. Cells were fixed by the direct addition of 50 uL formaldehyde in Hank's Balanced Salt Solution (HBSS) to a final concentration of 3.7%. After incubation in the fixation medium for 30 min at room temperature (293-298 K), cells were rinsed twice with HBSS and treated with cell permeabilization buffer (16 uL of 0.5% Triton X-100) for 10 min at room temperature (293-298 K) before labeling. For mitochondrial membrane potential and mitochondrial measurements, pre-fixed cells were incubated with 50 uL of MitoTracker Red CMXRos (Invitrogen) at a concentration of 250 nM for 30 min before fixation. In the remaining cases, post-fixed cells were labeled by incubation with a multiplexed mixture of primary antibodies in HBSS for 60 min at room temperature (293-298 K) to detect immunoreactivity of c-Jun (1:500), phospho-histone H3 (1:100), phospho-histone H2A.x (1:200), p53 (1:400), alpha-tubulin (1:200) and Hoechst 33342 (2 ug/mL). Cells were labeled for multiplexed imaging on two separate plates: a) Hoechst 33342, MitoTracker Red, phospho-histone H3, and alpha-tubulin, and b) Hoechst 33342, phospho-histone H2A.x, and c-Jun. A final rinse with HBSS (50 uL) was performed before analysis. The primary and secondary antibodies for the proteins were phospho-histone H3 (rabbit anti-phospho-histone H3 and FITC-donkey anti-rabbit IgG), phospho-histone H2A.x (mouse anti-phospho-histone H2A.x and FITC-donkey anti-mouse IgG), c-Jun (rabbit anti-phospho-c-Jun and Cy3-donkey anti-rabbit IgG), p53 (sheep anti-p53 and Cy5-donkey anti-sheep IgG), alpha-tubulin (mouse anti-alpha-tubulin and Cy5-donkey anti-mouse IgG). These antibodies are available as the CellCiphr HepG2 assay kit (Millipore).Digital images of each well were captured using a Cellomics ArrayScan VTI (Thermo Scientific Cellomics) (0.8 NA objective, 0.63x optical coupler, and XF-93 filter set) at 20x magnification. The images were acquired using the autofocus feature of the ArrayScan instrument, which entails the following steps. First, the camera focuses on channel 1 (Hoechst 33342), where nuclei are identified. Second, a Z offset of 1 um is used for capturing mitochondria (MitoTracker Red). […]
For the molecule `CC(C)C1(C)N=C(c2nc3ccccc3cc2C(=O)O)NC1=O` (stereo not given), the result was inactive. On to `COC(=O)C(C)Oc1ccc(Oc2ccc(Cl)cc2Cl)cc1` (stereo not given), for which the molecule was called inactive. For the molecule `CC(Oc1ccc(Cl)cc1Cl)C(=O)O` (stereo not given), the result was inactive. With `CCCCNC(=O)OCC#CI`, the molecule was classed as inactive and the AC50 is 5.54 µM (active).

Regarding `CCOC(=O)CC(SP(=S)(OC)OC)C(=O)OCC` (stereo not given), the result was inactive. Regarding `C=CCC1=C(C)C(OC(=O)C2C(C=C(C)C)C2(C)C)CC1=O` (stereo not given), the AC50 is 66.4 µM (active) and the outcome was inactive. As for `Cc1c(F)c(F)c(COC(=O)C2C(/C=C(\Cl)C(F)(F)F)C2(C)C)c(F)c1F` (stereo not given), the result was inactive. Same read-out and setting: the entry for `N#Cc1nn(-c2c(Cl)cc(C(F)(F)F)cc2Cl)c(N)c1S(=O)C(F)(F)F` (stereo not given) is “inactive”. As to `O=C(Nc1ccccc1)Nc1ccnc(Cl)c1`, the call was inactive. The same measure, in the same setting: to `CC1=C(C(=O)Nc2ccccc2)SCCO1` belongs “inactive”; to `COc1nc(NC(C)C)nc(NC(C)C)n1`, “inactive”. Still for that read-out and setting: the entry for `CCOP(=S)(OCC)SCn1c(=O)oc2cc(Cl)ccc21` is “inactive”; for `O=C(O)COc1nc(Cl)c(Cl)cc1Cl` it is “inactive”. The same measure, in the same setting: to `COc1cnc(OC)n2nc(NS(=O)(=O)c3c(OCC(F)F)cccc3C(F)(F)F)nc12` belongs “inactive”; to `COc1ccc(C(c2ccc(OC)cc2)C(Cl)(Cl)Cl)cc1`, “inactive”. With `C=CC1(C)OC(=O)N(c2cc(Cl)cc(Cl)c2)C1=O` (stereo not given), the molecule was classed as inactive. The same measure, in the same setting: the entry for `Cc1ccc(-c2c(Cl)nc(C#N)n2S(=O)(=O)N(C)C)cc1` is “inactive”. Still for that read-out and setting: to `COP(=S)(OC)Oc1nc(Cl)c(Cl)cc1Cl` belongs “inactive”. Consider `CC(C)Oc1cc(-n2nc(C(C)(C)C)oc2=O)c(Cl)cc1Cl`, for which the molecule was called inactive. The same measure, in the same setting: to `CS/C(C)=N/OC(=O)N(C)SN(C)C(=O)O/N=C(\C)SC` belongs “inactive”; to `Cc1cc(Cl)ccc1OCC(=O)O`, “inactive”; to `CCNc1nc(Cl)nc(NC(C)C)n1`, “inactive”. Same read-out and setting: to `CCCC1COC(Cn2cncn2)(c2ccc(Cl)cc2Cl)O1` (stereo not given) belongs “inactive”.

Take `COc1nc(C)nc(NC(=O)NS(=O)(=O)c2ccccc2Cl)n1`: the outcome was inactive.

`CO/C=C(/C(=O)OC)c1ccccc1Oc1cc(Oc2ccccc2C#N)ncn1`: the AC50 was 1.68 µM (active) and 3.44 µM (active); the molecule was called inactive.

`CCCN(CCC)c1c([N+](=O)[O-])cc(S(N)(=O)=O)cc1[N+](=O)[O-]`: the AC50 is 94.8 µM (active) and the molecule was called inactive.

Turning to `COC(=O)N(OC)c1ccccc1COc1ccn(-c2ccc(Cl)cc2)n1`, the result was inactive. Consider `N#CC(CCc1ccc(Cl)cc1)(Cn1cncn1)c1ccccc1` (stereo not given), for which the outcome was inactive. `OC(c1ccc(Cl)cc1)(c1cncnc1)c1ccccc1Cl` (stereo not given): the result was inactive. As for `CCOc1cc(Oc2ccc(C(F)(F)F)cc2Cl)ccc1[N+](=O)[O-]`, the outcome was inactive. On the same count and under the same terms, the entry for `COC(=O)c1ccccc1C(=O)OC` is “inactive”; for `CNC(=O)ON=CC(C)(C)SC` it is “inactive”. In the case of `O=C(O)c1nc(Cl)ccc1Cl`, the molecule was called inactive. On to `CCOC(=O)C(Cl)Cc1cc(-n2nc(C)n(C(F)F)c2=O)c(F)cc1Cl` (stereo not given), for which the result was inactive.

As for `COc1nc(C)nc(NC(=O)NS(=O)(=O)c2ccccc2CCC(F)(F)F)n1`, the result was inactive. The same measure, in the same setting: the entry for `COC(=O)C=C(C)OP(=O)(OC)OC` is “inactive”.

The values are drawn from PubChem BioAssay (EPA / NIEHS).
